RXFP1 antag: qHTS Assay for Antagonists of the Relaxin Receptor RXFP1; HEK293-RXFP1, relaxin-stimulated cAMP HTRF, 30 min; stronger effect = lower value; activity change, negative = inhibition, % at 57.5 µM; 0.59% of 350,000 active;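 active = activity change of -60% or lower, but not beyond a set lower limit; inconclusive = change between -60% and -40%, or beyond the set limit; inactive = change above -40%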; also: % is scaled to controls: 0 for no effect and ±100 for the full control effect
Target sequence (Q9HBX9 whole entry, looked up): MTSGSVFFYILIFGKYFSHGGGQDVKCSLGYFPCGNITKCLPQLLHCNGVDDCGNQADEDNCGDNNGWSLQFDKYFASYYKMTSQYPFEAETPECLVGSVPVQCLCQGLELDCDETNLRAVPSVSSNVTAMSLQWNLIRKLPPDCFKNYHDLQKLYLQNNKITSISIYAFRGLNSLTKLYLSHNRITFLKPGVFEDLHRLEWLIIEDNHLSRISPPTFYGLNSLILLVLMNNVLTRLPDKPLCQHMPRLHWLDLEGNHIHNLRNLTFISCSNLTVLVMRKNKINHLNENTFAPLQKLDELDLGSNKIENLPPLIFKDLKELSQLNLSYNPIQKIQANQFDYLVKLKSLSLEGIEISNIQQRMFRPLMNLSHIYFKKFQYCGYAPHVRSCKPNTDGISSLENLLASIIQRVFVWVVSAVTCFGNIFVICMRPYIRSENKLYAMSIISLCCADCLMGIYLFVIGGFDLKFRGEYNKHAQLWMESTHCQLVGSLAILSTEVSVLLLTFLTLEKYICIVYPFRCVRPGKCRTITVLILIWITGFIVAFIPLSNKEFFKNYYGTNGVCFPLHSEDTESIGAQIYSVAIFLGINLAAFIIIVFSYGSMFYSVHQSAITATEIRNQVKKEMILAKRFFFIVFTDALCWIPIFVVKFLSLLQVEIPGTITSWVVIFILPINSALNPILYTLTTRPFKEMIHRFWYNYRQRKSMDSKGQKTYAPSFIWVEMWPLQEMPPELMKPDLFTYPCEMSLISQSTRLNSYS
gsp antagonist: qHTS for Antagonists of gsp, the Etiologic Mutation Responsible for Fibrous Dysplasia/McCune-Albright Syndrome: qHTS; gsp-mutant cells, cAMP HTRF, 30 min; Potency, µM (titrated, usually from 76.9 µM), inactives show top-dose activity change, negative = inhibition, actives largely listed as inhibitors; 0.4% of 340,000 active; AID 624288, 2012; calls by dose curve; cell line not stated here;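 also: intracellular cAMP measured with PDE inhibitor Ro 20-1724 present during compound exposure; potency is read from the fitted curve at half-maximal effect; % is scaled to controls: 0 for no effect and ±100 for the full control effect; nearly all actives have a fitted effect of over 65% in size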
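Measurement of cellular cAMP by homogeneous time-resolved fluorescence following a 30 min compound exposure at 37C. The PDE inhibitor […] was present throughout; the assay buffer was DPBS with 0.05% BSA and 0.005% Tween 20.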
gsp ag: qHTS for Agonist of gsp, the Etiologic Mutation Responsible for Fibrous Dysplasia/McCune-Albright Syndrome: qHTS. gsp mutant cells, cAMP HTRF, 30 min. Potency, µM (titrated, usually from 76.9 µM), for inactives: at the top dose activation (cAMP increase), usual class: activators. 0.13% of 340,000 active; active = well fitted activation curve with a large enough effect; inconclusive = small, poorly fitted or top-dose-only effect, or another doubt; inactive = no such curve, though single readings can be large or run the other way; cell line not stated here;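 also: phosphodiesterase inhibitor Ro 20-1724 added with compounds to block cAMP breakdown; potency is read from the fitted curve at half-maximal effect; nearly all actives have a fitted effect of over 60% in size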
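Cells stably selected in G418 were plated at 2000/well, grown 16-24 hr, then given compounds in DMSO with the PDE inhibitor […] (300 uM solution added) for 30 min at 37C; cAMP was read by HTRF.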
RXFP1 agonist: qHTS Assay for Agonists of the Relaxin Receptor RXFP1; Relaxin receptor 1 (Homo sapiens), Q9HBX9; HEK293T-RXFP1 cAMP TR-FRET, 30 min; response scale: percent of porcine relaxin response, buffer zero; Potency, µM (highest dose often 57.5 µM), without a hit: at the highest dose activation, actives largely listed as activators; 0.3% of 370,000 active; active = well fitted activation curve with a large enough effect; inconclusive = small, poorly fitted or top-dose-only effect; also: potency is read from the fitted curve at half-maximal effect; % is scaled to controls: 0 for no effect and ±100 for the full control effect; nearly all actives have a fitted effect of over 60% in size
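Agonist response is measured as cAMP accumulation in an RXFP1-transfected HEK293T line under PDE4 inhibition. Values are scaled between buffer-only and 29 nM porcine relaxin, and EC50s come from standard Hill equation fits.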
* marks the source's active call; other numbers are inactive results; [ ] = remark or other dose. Hits are enriched below; roughly 0.9% of the tested compounds scored in any of these assays.

Screening CCOC(=O)c1c(C)n(-c2ccccc2)c2ccc(OC(=O)c3ccccc3NC(=O)C(C)(C)C)cc12 returned RXFP1 antag -64* and RXFP1 agonist 0%.
For COc1cccc(C2/C(=C(\O)c3ccc4c(c3)OCCO4)C(=O)C(=O)N2CCCN2CCOCC2)c1OC (stereo unspecified) the results were RXFP1 antag 17, gsp antagonist 26%, gsp ag 8.9µM* and RXFP1 agonist 28%.
Screening CC1CCCCC1NC(=O)COC(=O)c1c2c(nc3ccccc13)/C(=C\c1ccco1)CC2 (stereo unspecified) returned RXFP1 antag -65*, gsp antagonist -13% and gsp ag inconclusive.
COc1ccc(CNC(=O)Cc2c(C)c3cc4c(C)coc4cc3oc2=O)cc1 was read as RXFP1 antag 6 and RXFP1 agonist 3%.
Cc1ccc(S(=O)(=O)NCCSc2nnnn2-c2ccc(Cl)c(C(=O)O)c2)cc1 was read as RXFP1 agonist -1%.
For CCc1ccc(S(=O)(=O)c2nnn(-c3ccc(F)cc3)c2N)cc1 the results were RXFP1 antag 2 and RXFP1 agonist 1%.
For CN(Cc1ccccc1)C(=O)CN1CCN(C(c2ccccc2)c2ccccc2)CC1 the results were RXFP1 antag -81*, gsp antagonist -22%, gsp ag -10%[15.4 µM] and RXFP1 agonist 3%.
For Cc1ccc(N2CCN(C(=O)c3noc4c3COc3ccc(C)cc3-4)CC2)c(C)c1 the results were RXFP1 agonist 0%.
For COc1ccc(C(=O)CN2CCN(c3ncccn3)CC2)cc1 the results were RXFP1 antag -1, gsp antagonist 50µM*, gsp ag 37% and RXFP1 agonist 3%.
`COc1cccc(CN2CCN(Cc3cccn3-c3cccnc3)CC2CCO)c1` (stereo unspecified) gave RXFP1 antag -7, gsp antagonist 50µM*, gsp ag -13% and RXFP1 agonist 1%.
For O=C(NCc1ccc(Cl)cc1)c1ccc2c(c1)N(Cc1ccccc1F)C(=O)c1ccccc1S2=O (stereo unspecified) the results were RXFP1 agonist 4%.
For Cc1nn(-c2ccc(F)cc2)c(Cl)c1/C=C(/CC(=O)O)c1nc2ccccc2s1 the results were RXFP1 antag 4, gsp antagonist -20% and gsp ag -21%.
Screening COc1ccc(CN(C)CC(O)COc2ccc(-c3ccccc3)cc2)cc1OC (stereo unspecified) returned RXFP1 antag -66*, gsp antagonist 5%, gsp ag 13% and RXFP1 agonist -2%.
O=C(O)c1ccc(Nc2nc3c(s2)CCCC3)cc1 was read as RXFP1 antag -8, gsp antagonist -15%, gsp ag 10µM* and RXFP1 agonist -2%.
`COc1ccc(C(=O)Nc2nnc(S(=O)(=O)N(C)c3ccc(Cl)cc3)s2)cc1OC` gave RXFP1 antag -2 and RXFP1 agonist 3%.
For Cc1cccc(N2CCN(C(=O)c3ccc(CS(=O)c4cccc(Cl)c4)o3)CC2)c1C (stereo unspecified) the results were RXFP1 antag -32 and RXFP1 agonist -1%.
Screening COc1ccc([C@]23Cc4cc(OC)c(OC)cc4C(O2)c2c(cc(-c4ccccc4)oc2=O)O3)cc1 returned RXFP1 agonist 0%[11.5 µM].
For COc1cccc(CNC(=O)CCCn2nc(C)n3c(cc4sccc43)c2=O)c1 the results were RXFP1 antag 3, gsp antagonist -15%, gsp ag 1% and RXFP1 agonist 18%.
For CCc1cc2cc(C(=O)Nc3ccc(F)cc3)sc2s1 the results were RXFP1 antag 10, gsp antagonist 31%, gsp ag inconclusive and RXFP1 agonist inconclusive.
O=C1CCCc2cc(S(=O)(=O)NCC3CCC(C(=O)NCc4ccc(F)cc4)CC3)ccc2N1 (stereo unspecified) was read as RXFP1 agonist 0%.
Cc1cc(C)c(S(=O)(=O)N2CCN(c3ccccn3)CC2)c(C)c1 was read as RXFP1 antag -95*, gsp antagonist -15%, gsp ag 8%[15.4 µM] and RXFP1 agonist -1%.
For O=C(c1ccc(CS(=O)Cc2ccc(Cl)cc2)o1)N1CCN(c2cccc(Cl)c2)CC1 (stereo unspecified) the results were RXFP1 antag -20, gsp antagonist 32µM*, gsp ag 36% and RXFP1 agonist 4%.
`Oc1cccc(C2c3[nH]c4ccccc4c3CCN2Cc2ccoc2)c1` (stereo unspecified) gave RXFP1 antag 2, gsp antagonist -3%, gsp ag -42% and RXFP1 agonist 2%.
For Cc1ccc(CNc2ccc(-c3nc(-c4ccccn4)no3)cc2[N+](=O)[O-])cc1 the results were RXFP1 agonist -7%.

Bioassay records (PubChem BioAssay)
